ALOX12 inh = inhibitors of human 12S-lipoxygenase ALOX12; P18054; purified 12hLO, xylenol orange hydroperoxide absorbance; Potency, µM (titrated, usually from 108 µM), for the others: top-dose activity change, negative = inhibition, most hits filed as inhibitors; 1.1% of 580,000 active; AID 1671190; note: potency is the fitted concentration of half-maximal effect; % is set by controls: 0 for no effect and ±100 for the full control effect
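Purified human 12hLO at 150 nM in 25 mM Hepes, 0.01% Triton X-100, pH 7.0, preincubated 15 min at room temperature with compound. Reaction started with 40 uM arachidonic acid, 30 min at room temperature. Hydroperoxide measured by Fe-xylenol orange, 573/405 nm absorbance ratio.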
LDHA block = inhibitors of human lactate dehydrogenase A; purified LDHA, NADH/diaphorase-resazurin fluorescence; hits give low values; activity change, % (values are at about 110 or 230 µM); 0.15% of 480,000 active; AID 1347041; in the data active = activity change below about -30%; inconclusive = mostly about -25% to -30%;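 note: plate controls were DMSO wells for no effect and wells without enzyme for full effect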
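Human LDH5 (2 nM) was incubated with 0.06 mM NADH and 0.2 mM pyruvate for 5 min at room temperature in Tris pH 7.4. Remaining NADH was coupled through diaphorase/resazurin, and resorufin fluorescence was read at 0 and 20 min.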
Nrf2 inh = blocks Nrf2 signaling; A549 ARE-Fluc reporter, luciferase luminescence, 18-24 h; Potency, µM (highest dose often 46 µM), inactives show at the highest dose activity change, negative = inhibition, most hits filed as inhibitors; 2.1% of 360,000 active; AID 504444; note: potency is the fitted concentration of half-maximal effect; % is set by controls: 0 for no effect and ±100 for the full control effect; nearly all actives have a fitted effect of over 60% in size
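Reporter: ARE-Fluc in A549. Exposure: 18-24 h, 37 °C, 5% CO2, 5% FBS OPTI-MEM. Readouts: fluorescent cytotoxicity (CellTiter-Fluor), then luminescent Nrf2 signal after BugLite.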
ERG-DNA inh = ERG Ets/DNA interaction inhibition; P11308; fluorescence polarization, His-ERG Ets domain / labelled DNA; Potency, µM (titrated, usually from 76.9 µM), for the others: top-dose FP activity, negative = inhibition, most hits filed as inhibitors; 0.028% of 370,000 active; AID 624246; active = well fitted inhibition curve with a large enough effect in the polarisation, with a control signal flat; inconclusive = small, poorly fitted or top-dose-only effect, or effect the other way, or a change in a side signal; inactive = no such curve, though single readings can be large or run the other way; the % refers to the polarisation;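 note: polarization taken with two DNA probes labelled with fluorescein and Texas red; potency is the fitted concentration of half-maximal effect; % of control where 0% means no effect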
Target sequence (P11308 whole entry, looked up, the tested form may be a part): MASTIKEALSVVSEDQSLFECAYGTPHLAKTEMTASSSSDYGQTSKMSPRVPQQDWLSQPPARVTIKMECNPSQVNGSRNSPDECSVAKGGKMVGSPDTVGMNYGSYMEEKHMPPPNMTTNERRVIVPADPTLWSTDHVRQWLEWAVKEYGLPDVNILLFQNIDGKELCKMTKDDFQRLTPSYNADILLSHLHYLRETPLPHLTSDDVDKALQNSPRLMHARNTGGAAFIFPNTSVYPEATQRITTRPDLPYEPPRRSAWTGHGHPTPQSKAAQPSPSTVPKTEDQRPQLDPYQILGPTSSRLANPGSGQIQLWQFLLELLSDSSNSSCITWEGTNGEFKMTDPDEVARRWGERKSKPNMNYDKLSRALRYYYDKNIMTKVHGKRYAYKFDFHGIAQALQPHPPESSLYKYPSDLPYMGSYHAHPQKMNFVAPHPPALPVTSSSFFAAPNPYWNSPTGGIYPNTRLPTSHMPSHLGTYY
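His-tagged ERG Ets domain (1 uM in the protein solution; 300mM KCl, 50mM Tris-HCl, 1mM EDTA, 1mM DTT, pH 7.5) received compound, then a probe mix of 5 nM fluorescein-DNA and 100nM Texas-615-DNA. Fluorescence polarization was read for both dyes.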
Nrf2 ARE act = activates Nrf2 signaling | AREc32 ARE-luciferase reporter (MCF7-derived line), luminescence, 24 h | Potency, µM (series often up to 46.1 µM), for the others: at the highest dose activation, usual class: activators | 0.31% of 410,000 active | AID 624171; note: potency is the fitted concentration of half-maximal effect; % of control where 0% means no effect; nearly all actives have a fitted effect of over 65% in size
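AREc32 cells carrying an ARE-driven firefly luciferase, 1000 cells/well in OPTI-MEM with 5% FBS, dosed after overnight attachment and incubated 24 hr at 37 deg C. Steady-Glo luminescence read after 30 min at RT.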
A549 viability = kills or reduces viability of A549 cells in Nrf2 counter-screen. A549 ARE-Fluc cells, CellTiter-Fluor viability, 18-24 h. Potency, µM (doses to about 46 µM), for inactives: at the top dose activity change, negative = cytotoxicity, usual class: inhibitors. 0.16% of 390,000 active; note: potency is the fitted concentration of half-maximal effect; % is set by controls: 0 for no effect and ±100 for the full control effect
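A549 ARE_Fluc cells in 5% FBS OPTI-MEM were exposed to compounds in concentration-response for 18-24 h at 37 deg C. Viability was read by CellTiter-Fluor fluorescence (Ex 405/Em 525) after 30 min, before the luciferase read.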
* marks the source's active call; other numbers are inactive results; ! = not confirmed by another sample; [ ] = another dose, or the depositor's remark. Shown are actives, neighbours in structure and some others; about 2.7% of the full set was active somewhere. Unless noted, calls come from the whole dose curve; as a rule, active = well fitted curve in the direction sought with a large enough effect; inconclusive = small, poorly fitted or top-dose-only effect, or another doubt; inactive = no such curve, though single readings can be large; an effect the other way counts as inactive or inconclusive.

What do the screens show for `COc1cc(C(=O)NCc2coc(-c3cccs3)n2)ccc1C`?
ALOX12 inh: inconclusive; LDHA block: -1.1

Results for COc1ccc(-c2cnc(C)o2)cc1S(=O)(=O)Nc1ccc(C)c(F)c1 ?
ALOX12 inh: 50.1µM*!; LDHA block: 6.5; ERG-DNA inh: -0.5%; Nrf2 ARE act: 0.6%; A549 viability: -18.1%

How did COc1ccc(C(=O)N/N=C(\Cc2ncc[nH]2)c2ccccc2)cc1 do in these assays?
ALOX12 inh: 6.5%; LDHA block: -0.3; Nrf2 inh: inconclusive; ERG-DNA inh: 3.5%; Nrf2 ARE act: -0.4%; A549 viability: -8.3%

Results for COc1cccc(C2NC(=S)N(Cc3ccc(F)cc3)C(C)=C2C(C)=O)c1 (configuration not stated) ?
ALOX12 inh: 44.7µM*

Results for Cn1c(=S)[nH]c2c(c1=O)C(C)(C)Cc1ccccc1-2 ?
ALOX12 inh: 14.1µM*; LDHA block: -5.1; Nrf2 inh: 12.3%; ERG-DNA inh: -10.9%; Nrf2 ARE act: -0.1%; A549 viability: -0.9%

Results for CCOc1cc(N2CCOCC2)c(OCC)cc1NC(=O)[C@H](C)N1C(=O)C2CC=CCC2C1=O (some centres not stated) ?
ALOX12 inh: 0.0%; LDHA block: 4.6; Nrf2 inh: -7.6%; ERG-DNA inh: 4.7%; Nrf2 ARE act: -1.0%; A549 viability: 2.2%

How did COc1ccc(OC)c2[nH]c(C(=O)NCC(=O)Nc3ccc4c(c3)OCO4)cc12 do in these assays?
ALOX12 inh: 0.2%; LDHA block: 0.6

What do the screens show for `C[C@H]1[C@@H]2[C@@H](O)C([C@H](C)C(=O)NC3CCCC3)CC[C@@]2(C)CC[C@@H]1NC(=O)c1ccncc1` (some centres not stated)?
ALOX12 inh: -13.0%

How did COc1ccc(CCNC(=O)c2ccc(-c3cccc([N+](=O)[O-])c3)o2)cc1OC do in these assays?
ALOX12 inh: inconclusive; LDHA block: 1.4; Nrf2 inh: inconclusive; ERG-DNA inh: 11.5%; Nrf2 ARE act: 0.6%; A549 viability: -0.7%

What do the screens show for `FC(F)(F)c1nc(-c2cccs2)ncc1-c1nnnn1-c1ccc(Cl)cc1`?
ALOX12 inh: 0.0%; LDHA block: -5.2; Nrf2 inh: 23.1µM*; ERG-DNA inh: -8.5%; Nrf2 ARE act: -1.6%; A549 viability: inconclusive

What do the screens show for `C/C(=N\NC(=S)NCc1ccccc1)c1cccc(Br)c1`?
ALOX12 inh: 31.6µM*; LDHA block: -2.9; Nrf2 inh: 5.2%; ERG-DNA inh: -17.5%; Nrf2 ARE act: 7.9%; A549 viability: 2.6%

How did CCCC[C@@H]1CNC(=S)N1CCC12CC3CC(CC(C3)C1)C2 do in these assays?
ALOX12 inh: 35.5µM*; LDHA block: -8.2; Nrf2 inh: -9.2%; ERG-DNA inh: 2.4%; Nrf2 ARE act: -1.2%; A549 viability: 3.6%

What do the screens show for `Cc1cc(C(=O)NCc2ccc(CN3CCCC3)cc2)sc1C`?
ALOX12 inh: inconclusive; LDHA block: -3.4

What do the screens show for `COCCN1C[C@H]2CN(Cc3ccc(C(=O)O)cc3)CCN2C1=O`?
ALOX12 inh: 28.2µM*

How did CCC(NC(=O)C1CC1)c1ccc(C)cc1 (configuration not stated) do in these assays?
ALOX12 inh: 5.01µM*; LDHA block: 4.3

How did C=C(C)COc1ccc2c(C)c(CC(=O)NCc3ccc4c(c3)OCO4)c(=O)oc2c1 do in these assays?
ALOX12 inh: 6.5%; LDHA block: 13.1

Results for O=C(O)C(c1c[nH]c2cc(Cl)ccc12)N1CCN(CCOc2ccc(Cl)cc2)CC1 (configuration not stated) ?
ALOX12 inh: 35.5µM*; LDHA block: 5.5

What do the screens show for `COc1cc(C2(c3ccc(O)c(OC)c3)C(=O)Nc3c(C)cc(Br)cc32)ccc1O`?
ALOX12 inh: 25.1µM*; LDHA block: -5.8; Nrf2 inh: -13.0%; ERG-DNA inh: -3.5%; Nrf2 ARE act: 3.6%; A549 viability: 10.9%

Results for COc1ccc(OC)c(-c2csc(NC(=O)c3ccc(F)cc3)n2)c1 ?
ALOX12 inh: 13.4%; LDHA block: -1.1; Nrf2 inh: 18.4µM*; ERG-DNA inh: 19.3%; Nrf2 ARE act: 5.9%; A549 viability: -4.8%

Results for Cc1ccc(NC(=O)c2ccc(-n3cccn3)c([N+](=O)[O-])c2)cc1 ?
ALOX12 inh: -9.5%; LDHA block: -8.3; Nrf2 inh: inconclusive; ERG-DNA inh: -12.4%; Nrf2 ARE act: 2.8%; A549 viability: 6.1%

Results for O=S(=O)(NCCO)c1ccc(Oc2ccc(S(=O)(=O)NCCO)cc2)cc1 ?
ALOX12 inh: -6.4%; LDHA block: 0.1

What do the screens show for `COc1cccc(NC(=O)Nc2c(N3CCCC3)c3ccccc3oc2=O)c1`?
ALOX12 inh: -51.9%; LDHA block: 22.2

What do the screens show for `CC(=O)N1CCN(c2nc(CC(C)C)c3c(c2C#N)CCCC3)CC1`?
ALOX12 inh: 10.4%; LDHA block: -0.8

What do the screens show for `COc1ccc(CCNc2ncnc3sc(C)cc23)cc1OC`?
ALOX12 inh: inconclusive; LDHA block: -0.2; Nrf2 inh: 23.1µM*; ERG-DNA inh: 3.7%; Nrf2 ARE act: 1.3%; A549 viability: -17.9%

How did COc1ccc(/C(C)=N/Nc2nccnc2Cl)cc1 do in these assays?
ALOX12 inh: 21.3%; LDHA block: -3.8; Nrf2 inh: inconclusive; ERG-DNA inh: 7.8%; Nrf2 ARE act: 13.7%; A549 viability: 0.2%

What do the screens show for `CN(CC(=O)Nc1ccccc1Cl)C(=O)c1cccc(S(=O)(=O)N2CCN(c3ccccc3)CC2)c1`?
ALOX12 inh: 15.4%; LDHA block: -4.2; Nrf2 inh: 20.6µM*; ERG-DNA inh: 8.5%; Nrf2 ARE act: -0.6%; A549 viability: -20.2%

Results for COc1ccc(/C=C(\C#N)C(=O)Nc2ccccc2C(=O)O)cc1OC(=O)c1ccccc1Cl ?
ALOX12 inh: 39.8µM*; LDHA block: 1.7

What do the screens show for `CC(C)Cn1c(=O)c2c(nc3n2CCCN3Cc2ccccc2)n(C)c1=O`?
LDHA block: 0.3; Nrf2 inh: 11.6µM*; ERG-DNA inh: -6.8%; Nrf2 ARE act: 2.6%; A549 viability: 6.6%

Results for Cc1ccccc1C(=O)NC(=S)NCc1ccccc1 ?
ALOX12 inh: inconclusive; LDHA block: -4.8; Nrf2 inh: 9.8%; ERG-DNA inh: -7.8%; Nrf2 ARE act: -0.7%; A549 viability: 38.5%

Results for CCN(CC)C(=S)SSC(=S)N(CC)CC ?
ALOX12 inh: 1.09µM*!; LDHA block: 0.9; ERG-DNA inh: 5.1%; Nrf2 ARE act: -3.1%; A549 viability: 0.2%
